Measured values from the supplement of paper PMC11732987, “Enantioselective OTUD7B fragment discovery through chemoproteomics screening and high-throughput optimisation” (Communications Chemistry, 2025).

What was measured:
Assay in all cases: log2 ratio of Biotin-Ahx-Ub-VS probe labelling (fragment/DMSO); higher = less target engagement (more negative = stronger competition), active = hit call of the paper (q ≤ 0.05, log2 ratio ≤ -1)
Conditions in all cases: compound concentration: 200 uM; treatment time: 3 h
USP42 = target: T1, USP42 (UniProt Q9H9J4)
T1 sequence (whole entry): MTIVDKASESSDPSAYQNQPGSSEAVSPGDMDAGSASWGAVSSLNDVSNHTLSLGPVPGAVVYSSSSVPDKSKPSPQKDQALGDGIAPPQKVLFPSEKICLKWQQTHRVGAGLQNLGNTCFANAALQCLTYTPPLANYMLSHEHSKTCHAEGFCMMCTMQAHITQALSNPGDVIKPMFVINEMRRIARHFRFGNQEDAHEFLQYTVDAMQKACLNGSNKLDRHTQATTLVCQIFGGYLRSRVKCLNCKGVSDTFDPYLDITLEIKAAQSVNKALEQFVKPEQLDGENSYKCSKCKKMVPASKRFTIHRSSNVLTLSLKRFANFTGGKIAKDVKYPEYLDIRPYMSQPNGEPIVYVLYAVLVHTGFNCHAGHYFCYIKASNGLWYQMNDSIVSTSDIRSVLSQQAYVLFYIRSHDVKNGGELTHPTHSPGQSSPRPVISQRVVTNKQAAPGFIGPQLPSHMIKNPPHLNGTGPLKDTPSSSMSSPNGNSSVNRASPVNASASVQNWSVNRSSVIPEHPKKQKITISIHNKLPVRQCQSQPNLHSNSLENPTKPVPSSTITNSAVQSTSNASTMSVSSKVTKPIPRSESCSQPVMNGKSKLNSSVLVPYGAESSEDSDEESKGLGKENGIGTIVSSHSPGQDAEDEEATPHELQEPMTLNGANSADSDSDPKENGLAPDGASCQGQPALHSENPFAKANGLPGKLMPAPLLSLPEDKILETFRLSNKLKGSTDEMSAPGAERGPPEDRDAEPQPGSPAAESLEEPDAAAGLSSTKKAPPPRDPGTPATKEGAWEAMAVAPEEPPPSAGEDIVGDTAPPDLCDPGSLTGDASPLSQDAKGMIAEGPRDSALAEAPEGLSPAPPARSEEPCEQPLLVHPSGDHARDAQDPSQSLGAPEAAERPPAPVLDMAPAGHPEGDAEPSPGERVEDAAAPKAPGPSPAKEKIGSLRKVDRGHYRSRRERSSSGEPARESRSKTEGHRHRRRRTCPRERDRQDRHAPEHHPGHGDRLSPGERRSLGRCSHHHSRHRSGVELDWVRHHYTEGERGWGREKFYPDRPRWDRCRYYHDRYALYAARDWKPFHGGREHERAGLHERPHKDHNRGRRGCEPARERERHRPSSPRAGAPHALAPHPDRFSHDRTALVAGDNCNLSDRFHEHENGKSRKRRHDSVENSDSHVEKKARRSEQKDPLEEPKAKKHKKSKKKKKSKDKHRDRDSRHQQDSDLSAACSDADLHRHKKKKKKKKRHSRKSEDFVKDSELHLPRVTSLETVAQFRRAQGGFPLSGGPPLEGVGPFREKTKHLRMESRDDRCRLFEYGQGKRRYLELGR
Method in brief: (§1)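 Using Biotin-Ahx-Ub-VS at 0.5 µM final for 1 h, DUBs were labelled in HEK293T lysate (495 µg per sample) that had first been treated in triplicate with fragment at 200 µM or vehicle for 3 h. NeutrAvidin enrichment, LysC and trypsin digestion and diaPASEF LC-MS/MS followed. Spectronaut label-free quantities were global-median-normalised. Values are average log2 fragment/vehicle ratios by unpaired t-test, using proteins with ≥2 unique peptides.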

USP46 = USP46 (UniProt P62068)
Method in brief: as §1

USP47 = target: T2, USP47 (UniProt Q96K76)
T2 sequence (whole entry): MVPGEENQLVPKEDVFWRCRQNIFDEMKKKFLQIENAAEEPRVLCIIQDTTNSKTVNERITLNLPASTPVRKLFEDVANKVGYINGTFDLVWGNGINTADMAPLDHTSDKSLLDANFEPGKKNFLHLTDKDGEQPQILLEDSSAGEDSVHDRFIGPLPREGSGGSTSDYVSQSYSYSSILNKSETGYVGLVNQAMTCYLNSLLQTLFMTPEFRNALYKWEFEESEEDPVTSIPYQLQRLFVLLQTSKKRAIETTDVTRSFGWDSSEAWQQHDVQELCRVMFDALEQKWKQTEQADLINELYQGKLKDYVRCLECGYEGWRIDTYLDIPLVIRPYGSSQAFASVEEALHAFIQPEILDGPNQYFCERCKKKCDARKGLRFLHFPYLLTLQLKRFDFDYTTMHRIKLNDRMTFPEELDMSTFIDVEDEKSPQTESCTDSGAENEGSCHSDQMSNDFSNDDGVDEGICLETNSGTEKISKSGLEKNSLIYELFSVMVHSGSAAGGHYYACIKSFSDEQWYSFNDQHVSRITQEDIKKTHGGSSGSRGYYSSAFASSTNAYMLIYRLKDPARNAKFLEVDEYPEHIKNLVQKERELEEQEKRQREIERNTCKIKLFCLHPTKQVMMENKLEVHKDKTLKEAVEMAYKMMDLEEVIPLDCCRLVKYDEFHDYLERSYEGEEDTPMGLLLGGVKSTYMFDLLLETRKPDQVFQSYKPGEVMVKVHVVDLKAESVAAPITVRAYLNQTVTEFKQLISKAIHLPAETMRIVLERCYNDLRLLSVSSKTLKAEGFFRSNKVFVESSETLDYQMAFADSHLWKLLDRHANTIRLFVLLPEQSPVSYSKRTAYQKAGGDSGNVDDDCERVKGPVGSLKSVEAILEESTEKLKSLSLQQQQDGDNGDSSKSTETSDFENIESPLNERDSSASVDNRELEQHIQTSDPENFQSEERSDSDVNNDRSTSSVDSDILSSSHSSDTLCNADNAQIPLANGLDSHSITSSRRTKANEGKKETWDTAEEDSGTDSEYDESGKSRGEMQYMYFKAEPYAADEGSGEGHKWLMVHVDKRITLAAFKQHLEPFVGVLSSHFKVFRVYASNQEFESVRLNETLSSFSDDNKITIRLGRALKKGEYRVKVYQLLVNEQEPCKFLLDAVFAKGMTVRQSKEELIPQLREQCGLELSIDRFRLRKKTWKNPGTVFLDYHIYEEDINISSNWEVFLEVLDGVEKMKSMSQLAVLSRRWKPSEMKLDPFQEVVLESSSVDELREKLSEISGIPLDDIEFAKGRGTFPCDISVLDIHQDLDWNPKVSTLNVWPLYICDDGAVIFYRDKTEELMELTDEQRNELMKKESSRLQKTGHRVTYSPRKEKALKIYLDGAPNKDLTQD
Method in brief: as §1

USP48 = target: T3, USP48 (UniProt Q86UV5)
T3 sequence (whole entry): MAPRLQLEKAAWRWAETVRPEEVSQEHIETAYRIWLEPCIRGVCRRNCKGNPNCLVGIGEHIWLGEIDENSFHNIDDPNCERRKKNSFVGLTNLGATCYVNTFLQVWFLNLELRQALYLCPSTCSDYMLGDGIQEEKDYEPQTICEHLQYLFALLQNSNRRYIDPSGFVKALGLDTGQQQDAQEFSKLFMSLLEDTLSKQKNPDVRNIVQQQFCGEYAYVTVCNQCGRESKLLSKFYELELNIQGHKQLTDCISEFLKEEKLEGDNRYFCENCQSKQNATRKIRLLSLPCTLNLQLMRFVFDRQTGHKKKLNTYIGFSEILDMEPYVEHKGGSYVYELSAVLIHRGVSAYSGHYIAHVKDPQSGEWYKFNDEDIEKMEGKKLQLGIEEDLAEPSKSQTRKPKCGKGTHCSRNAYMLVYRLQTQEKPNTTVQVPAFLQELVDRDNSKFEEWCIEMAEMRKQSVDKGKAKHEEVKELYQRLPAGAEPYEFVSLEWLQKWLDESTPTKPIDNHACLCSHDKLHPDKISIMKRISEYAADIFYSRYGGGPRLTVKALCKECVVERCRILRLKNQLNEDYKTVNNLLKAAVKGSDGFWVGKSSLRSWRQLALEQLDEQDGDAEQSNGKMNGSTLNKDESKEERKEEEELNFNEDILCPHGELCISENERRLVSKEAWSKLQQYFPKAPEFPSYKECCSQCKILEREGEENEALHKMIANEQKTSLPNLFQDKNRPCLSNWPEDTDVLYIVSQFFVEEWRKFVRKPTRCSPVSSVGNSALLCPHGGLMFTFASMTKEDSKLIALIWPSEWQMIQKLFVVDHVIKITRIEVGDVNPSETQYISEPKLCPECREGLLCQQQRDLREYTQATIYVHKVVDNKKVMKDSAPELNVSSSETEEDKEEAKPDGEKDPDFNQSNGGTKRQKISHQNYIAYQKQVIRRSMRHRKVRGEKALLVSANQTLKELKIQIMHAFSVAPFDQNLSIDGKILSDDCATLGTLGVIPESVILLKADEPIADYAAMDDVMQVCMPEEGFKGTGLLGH
Method in brief: as §1

USP5 = target: T4, USP5 (UniProt P45974)
T4 sequence (whole entry): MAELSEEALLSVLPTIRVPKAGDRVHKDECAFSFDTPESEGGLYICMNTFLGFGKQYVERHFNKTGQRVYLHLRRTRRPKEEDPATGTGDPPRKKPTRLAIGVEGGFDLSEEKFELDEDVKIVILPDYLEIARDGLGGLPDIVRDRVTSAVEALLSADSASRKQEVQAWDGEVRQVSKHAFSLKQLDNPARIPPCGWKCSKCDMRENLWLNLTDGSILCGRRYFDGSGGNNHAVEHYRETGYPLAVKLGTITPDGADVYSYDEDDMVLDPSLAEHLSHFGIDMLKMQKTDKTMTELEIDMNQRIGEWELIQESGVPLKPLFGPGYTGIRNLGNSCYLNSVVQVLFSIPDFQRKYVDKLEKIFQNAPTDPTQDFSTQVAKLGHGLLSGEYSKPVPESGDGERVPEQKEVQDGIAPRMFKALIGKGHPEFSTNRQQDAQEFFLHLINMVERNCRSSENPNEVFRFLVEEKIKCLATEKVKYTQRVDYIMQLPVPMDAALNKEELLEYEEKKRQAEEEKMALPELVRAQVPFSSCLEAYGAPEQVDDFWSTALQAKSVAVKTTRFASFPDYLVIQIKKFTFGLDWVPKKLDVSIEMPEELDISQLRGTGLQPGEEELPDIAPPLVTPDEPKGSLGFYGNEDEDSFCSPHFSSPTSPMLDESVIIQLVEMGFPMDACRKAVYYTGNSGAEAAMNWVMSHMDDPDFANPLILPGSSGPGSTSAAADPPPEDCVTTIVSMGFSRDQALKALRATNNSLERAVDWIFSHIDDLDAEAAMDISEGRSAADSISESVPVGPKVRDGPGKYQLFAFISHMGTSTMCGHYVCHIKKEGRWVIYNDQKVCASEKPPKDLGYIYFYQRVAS
Method in brief: as §1

USP54 = USP54 (UniProt Q70EL1)
Method in brief: as §1

USP7 = USP7 (UniProt Q93009)
Method in brief: as §1

USP8 = target: T5, USP8 (UniProt P40818)
T5 sequence (whole entry): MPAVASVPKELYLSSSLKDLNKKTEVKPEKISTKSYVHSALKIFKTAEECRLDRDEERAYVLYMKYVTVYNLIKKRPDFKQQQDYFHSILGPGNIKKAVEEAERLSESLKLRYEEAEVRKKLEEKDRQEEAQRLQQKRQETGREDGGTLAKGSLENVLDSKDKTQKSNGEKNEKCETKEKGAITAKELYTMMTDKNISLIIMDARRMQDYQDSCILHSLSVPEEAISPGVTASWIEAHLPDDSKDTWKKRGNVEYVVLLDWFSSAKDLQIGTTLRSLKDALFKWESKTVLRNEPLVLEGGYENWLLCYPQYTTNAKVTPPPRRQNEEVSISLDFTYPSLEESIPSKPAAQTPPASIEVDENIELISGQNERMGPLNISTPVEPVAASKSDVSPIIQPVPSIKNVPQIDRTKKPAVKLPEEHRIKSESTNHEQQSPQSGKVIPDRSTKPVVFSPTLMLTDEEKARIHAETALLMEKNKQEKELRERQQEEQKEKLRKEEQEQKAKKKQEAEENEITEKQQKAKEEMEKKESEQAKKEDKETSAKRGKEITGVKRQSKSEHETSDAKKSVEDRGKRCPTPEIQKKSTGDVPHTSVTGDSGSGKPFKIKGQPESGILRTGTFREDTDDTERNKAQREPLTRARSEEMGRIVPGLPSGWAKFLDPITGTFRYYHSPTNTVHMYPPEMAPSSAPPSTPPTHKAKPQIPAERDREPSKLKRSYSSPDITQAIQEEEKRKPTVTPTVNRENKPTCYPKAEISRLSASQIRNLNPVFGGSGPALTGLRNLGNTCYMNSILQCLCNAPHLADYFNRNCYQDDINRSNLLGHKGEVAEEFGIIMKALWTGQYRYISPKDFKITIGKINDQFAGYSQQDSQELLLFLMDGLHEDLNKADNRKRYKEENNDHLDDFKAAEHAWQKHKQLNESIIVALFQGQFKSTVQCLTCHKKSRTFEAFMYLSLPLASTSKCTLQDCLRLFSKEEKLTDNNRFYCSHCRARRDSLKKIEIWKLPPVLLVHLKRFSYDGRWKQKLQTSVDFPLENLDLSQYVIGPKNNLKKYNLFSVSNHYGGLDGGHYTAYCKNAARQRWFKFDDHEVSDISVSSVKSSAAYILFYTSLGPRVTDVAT
Method in brief: as §1

Measured: log2 ratio of Biotin-Ahx-Ub-VS probe labelling

Chain of USP54 (Q70EL1 whole entry): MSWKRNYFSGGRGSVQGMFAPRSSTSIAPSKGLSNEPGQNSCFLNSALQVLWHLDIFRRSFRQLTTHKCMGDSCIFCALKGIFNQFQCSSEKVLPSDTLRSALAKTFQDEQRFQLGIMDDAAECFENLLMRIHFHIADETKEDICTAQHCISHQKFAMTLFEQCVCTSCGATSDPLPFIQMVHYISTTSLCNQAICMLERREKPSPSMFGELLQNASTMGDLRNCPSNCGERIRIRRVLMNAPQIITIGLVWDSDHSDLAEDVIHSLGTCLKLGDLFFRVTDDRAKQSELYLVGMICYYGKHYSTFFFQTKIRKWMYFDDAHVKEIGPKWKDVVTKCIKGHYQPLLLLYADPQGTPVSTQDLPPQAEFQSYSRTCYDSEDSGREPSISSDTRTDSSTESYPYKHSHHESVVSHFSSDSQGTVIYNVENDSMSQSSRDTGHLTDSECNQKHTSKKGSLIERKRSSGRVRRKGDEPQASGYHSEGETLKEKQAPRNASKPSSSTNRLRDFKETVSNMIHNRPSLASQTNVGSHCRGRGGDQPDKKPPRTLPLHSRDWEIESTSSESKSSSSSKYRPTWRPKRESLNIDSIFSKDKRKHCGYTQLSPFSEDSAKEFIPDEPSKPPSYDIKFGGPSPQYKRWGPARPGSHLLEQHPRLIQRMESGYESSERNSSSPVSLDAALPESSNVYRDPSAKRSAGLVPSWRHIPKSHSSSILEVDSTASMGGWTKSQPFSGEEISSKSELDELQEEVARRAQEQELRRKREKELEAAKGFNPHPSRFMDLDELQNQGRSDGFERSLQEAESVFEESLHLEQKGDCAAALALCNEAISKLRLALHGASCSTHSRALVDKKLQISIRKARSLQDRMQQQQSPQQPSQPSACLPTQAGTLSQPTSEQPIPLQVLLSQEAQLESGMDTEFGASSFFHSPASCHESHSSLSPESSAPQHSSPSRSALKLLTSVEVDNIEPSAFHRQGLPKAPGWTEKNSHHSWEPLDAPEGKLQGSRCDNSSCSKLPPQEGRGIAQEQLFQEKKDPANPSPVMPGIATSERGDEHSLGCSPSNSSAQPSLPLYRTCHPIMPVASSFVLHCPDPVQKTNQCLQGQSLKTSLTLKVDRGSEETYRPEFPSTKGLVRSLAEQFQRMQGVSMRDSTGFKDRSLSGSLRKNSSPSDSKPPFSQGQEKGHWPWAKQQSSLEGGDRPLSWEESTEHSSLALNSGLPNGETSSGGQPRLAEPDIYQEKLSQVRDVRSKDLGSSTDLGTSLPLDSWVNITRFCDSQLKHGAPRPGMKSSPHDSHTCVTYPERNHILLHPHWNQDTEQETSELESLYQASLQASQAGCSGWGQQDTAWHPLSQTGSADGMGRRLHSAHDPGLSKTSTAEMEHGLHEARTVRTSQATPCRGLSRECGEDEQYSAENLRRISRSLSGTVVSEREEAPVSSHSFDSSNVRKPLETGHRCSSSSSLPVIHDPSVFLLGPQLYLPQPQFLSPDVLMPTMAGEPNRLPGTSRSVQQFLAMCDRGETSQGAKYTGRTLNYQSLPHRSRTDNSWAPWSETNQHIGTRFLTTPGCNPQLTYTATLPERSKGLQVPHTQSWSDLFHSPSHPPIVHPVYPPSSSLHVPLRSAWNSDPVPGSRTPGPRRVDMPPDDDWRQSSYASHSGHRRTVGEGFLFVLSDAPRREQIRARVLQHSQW
Chain of USP46 (P62068 whole entry): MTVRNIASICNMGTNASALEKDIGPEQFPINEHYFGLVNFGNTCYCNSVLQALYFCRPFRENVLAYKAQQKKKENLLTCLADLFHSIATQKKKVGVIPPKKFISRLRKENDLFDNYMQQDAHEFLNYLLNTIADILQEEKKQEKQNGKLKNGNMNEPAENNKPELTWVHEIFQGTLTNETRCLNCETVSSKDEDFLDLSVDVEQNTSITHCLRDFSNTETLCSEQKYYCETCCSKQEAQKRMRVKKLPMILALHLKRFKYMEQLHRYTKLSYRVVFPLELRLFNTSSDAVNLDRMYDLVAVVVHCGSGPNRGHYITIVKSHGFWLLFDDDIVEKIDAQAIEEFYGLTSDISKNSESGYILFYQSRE
Chain of USP7 (Q93009 whole entry, looked up): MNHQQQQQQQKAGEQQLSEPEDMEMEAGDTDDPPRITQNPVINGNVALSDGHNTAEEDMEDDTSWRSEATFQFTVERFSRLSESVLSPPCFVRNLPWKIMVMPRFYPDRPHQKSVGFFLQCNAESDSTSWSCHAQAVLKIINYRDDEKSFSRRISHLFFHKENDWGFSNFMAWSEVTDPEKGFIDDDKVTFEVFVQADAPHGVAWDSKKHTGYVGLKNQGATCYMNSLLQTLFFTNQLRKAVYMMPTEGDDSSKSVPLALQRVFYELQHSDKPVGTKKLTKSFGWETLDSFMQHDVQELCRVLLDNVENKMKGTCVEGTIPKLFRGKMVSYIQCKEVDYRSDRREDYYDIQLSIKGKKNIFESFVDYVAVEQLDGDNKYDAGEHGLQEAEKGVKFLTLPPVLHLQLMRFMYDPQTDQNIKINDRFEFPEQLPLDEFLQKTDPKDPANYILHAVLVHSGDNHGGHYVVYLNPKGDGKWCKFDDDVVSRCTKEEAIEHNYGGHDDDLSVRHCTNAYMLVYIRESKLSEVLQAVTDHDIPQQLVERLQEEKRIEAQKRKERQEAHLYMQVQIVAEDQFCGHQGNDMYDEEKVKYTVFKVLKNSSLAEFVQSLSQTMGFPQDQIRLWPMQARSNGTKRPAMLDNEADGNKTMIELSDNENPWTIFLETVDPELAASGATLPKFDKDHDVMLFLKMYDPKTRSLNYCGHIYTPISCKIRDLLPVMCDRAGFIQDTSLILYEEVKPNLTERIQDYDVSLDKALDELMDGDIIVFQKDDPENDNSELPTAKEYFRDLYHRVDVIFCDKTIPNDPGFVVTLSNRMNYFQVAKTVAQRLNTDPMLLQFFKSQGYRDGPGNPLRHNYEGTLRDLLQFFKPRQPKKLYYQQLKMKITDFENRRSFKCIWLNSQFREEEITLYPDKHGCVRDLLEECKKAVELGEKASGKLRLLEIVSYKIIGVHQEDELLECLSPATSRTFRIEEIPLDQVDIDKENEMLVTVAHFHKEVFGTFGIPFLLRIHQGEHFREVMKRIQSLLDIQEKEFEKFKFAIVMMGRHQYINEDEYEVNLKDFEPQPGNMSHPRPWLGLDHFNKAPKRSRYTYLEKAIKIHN

O=C(CCl)N1CCC(O)(Cc2ccc(F)cc2)C1 (stereo not drawn)
inactive: USP42 0.0317 | USP46 -0.0773 | USP47 -0.574 | USP48 -0.434 | USP5 0.465 | USP54 -0.501 | USP7 -0.133 | USP8 -0.169
